The values below come from PubChem BioAssay (NCI).

Test systems include T-47D breast; BT-549 breast; MDA-MB-435 melanoma; SW-620 colon; MCF7 breast; HCT-116 colon; HCC-2998 colon; KM12 colon.
Holding throughout (test): NCI-60 one-dose screen, 48 h (100 = growth as untreated, 0 = no growth, -100 = all killed)
What all share (conditions): 10 µM unless noted

This is part of a sample that, as a whole, favours compounds with a hit. Of some 83,000 tested, about 20% had one in any assay.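 For each line, cells grew in 96-well plates with the test compound present at a single concentration for 48 hours.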 A number with no mark means an inactive call. The source made the active and inactive calls. How the source made its calls: active means growth percent below 10; inactive means the rest.

`CC(=O)N1N=C(c2ccc(C)cc2)CC1c1cn(-c2ccccc2)nc1-c1cccc(Nc2ccnc3cc(Cl)ccc23)c1` (stereo not drawn): the growth with T-47D breast was 23.4%; in the test with BT-549 breast, 87.3%; in the test with MDA-MB-435 melanoma, 13.8%; in the test with SW-620 colon, 27.2%; in the test on MCF7 breast, 24.8%; in the test on HCT-116 colon it was 6.87% (active). The growth in the test with HCC-2998 colon is 102%; in the test on KM12 colon, 72.5%.
As to `CCSc1ccc([C@@H]2[C@@H](O)C(=O)N2c2cc(OC)c(OC)c(OC)c2)cc1`, the growth in the test on T-47D breast is 76.6%; in the test on BT-549 breast, 9.68% (active); in the test with MDA-MB-435 melanoma, -32.4% (active); in the test with SW-620 colon it was 22.3%; in the test with MCF7 breast it was 20.1%; with HCT-116 colon, 2.13% (active). The results for the growth in the test with HCC-2998 colon and with KM12 colon were 29.6% and 11.3%, respectively.
Turning to `COc1cc2nccc(Oc3ccc(NC(=O)C4(C(=O)Nc5ccc(F)cc5)CC4)cc3)c2cc1OC(=O)c1ccc(N)cc1`, the growth is 19.5% in the test on T-47D breast; 36.1% in the test on BT-549 breast; 33.2% in the test on MDA-MB-435 melanoma; 33.5% in the test on SW-620 colon; 23.8% in the test with MCF7 breast; 23.1% with HCT-116 colon. Besides, the growth in the test on HCC-2998 colon was 25.8%; in the test with KM12 colon, 12.3%.
With `CCCCCCCCCC1=NC(C)(C)CN1C(C)(C)CO`, the growth in the test with T-47D breast was 153%; in the test on BT-549 breast, 105%; with MDA-MB-435 melanoma, 110%; with SW-620 colon, 93.8%; in the test on MCF7 breast, 95.3%; in the test on HCT-116 colon it was 69.3%. Besides, the growth in the test with HCC-2998 colon is 84.1%; in the test on KM12 colon it was 97.6%.
Regarding `CCCCNCCC(O)c1cc2ccc(C(F)(F)F)cc2c2cc(C(F)(F)F)ccc12` (stereo not drawn), the growth in the test on T-47D breast was -76.3% (active); in the test with BT-549 breast it was 4.84% (active); in the test on MDA-MB-435 melanoma, -69.3% (active); in the test on SW-620 colon it was -76.2% (active); with MCF7 breast, -79.3% (active); with HCT-116 colon, -87.3% (active). Moreover, the growth was -78.5% (active) with HCC-2998 colon and -85.2% (active) in the test with KM12 colon.
As to `COc1cc(-c2nc(-c3nc4cc(C(=O)c5ccccc5)ccc4[nH]3)cc3c2[nH]c2ccccc23)cc(OC)c1OC`, the growth with T-47D breast was 88.9%; with BT-549 breast it was 79.7%; in the test with MDA-MB-435 melanoma, 96.2%; in the test with SW-620 colon, 103%; in the test with MCF7 breast, 86.3%; with HCT-116 colon it was 82.6%. Further, the growth with HCC-2998 colon was 104%; in the test on KM12 colon, 84.5%.
Take `N#CC1=C(N)Oc2nc[nH]c(=O)c2C1c1cccs1` (stereo not drawn): the growth with T-47D breast is 95.2%; in the test with BT-549 breast, 103%; in the test with MDA-MB-435 melanoma, 101%; in the test on SW-620 colon, 102%; in the test on MCF7 breast, 97.1%; in the test with HCT-116 colon, 106%. Moreover, the growth in the test on HCC-2998 colon is 114%; in the test on KM12 colon, 108%.
In the case of `COc1ccc(-n2nc(C(=O)NCC(=O)Nc3nc4cc(OC)ccc4s3)c3ccccc3c2=O)cc1`, the growth in the test on T-47D breast was 17%; in the test on BT-549 breast, -23.4% (active); in the test on MDA-MB-435 melanoma it was 42.5%; with SW-620 colon it was 47.6%; in the test with MCF7 breast it was -6.52% (active); in the test on HCT-116 colon it was 2.56% (active). Besides, the growth was 55.8% in the test on HCC-2998 colon and 18.2% with KM12 colon.
For `C=CCN(CCOC(=O)c1ccc([N+](=O)[O-])cc1)CCOC(=O)c1ccc([N+](=O)[O-])cc1`, the growth in the test on T-47D breast is 90.5%; in the test on BT-549 breast it was 100%; with MDA-MB-435 melanoma it was 107%; with SW-620 colon, 100%; with MCF7 breast, 96.3%; in the test with HCT-116 colon, 96.2%. The growth with HCC-2998 colon was 105%; in the test on KM12 colon, 103%.
Regarding `O=C(/C=C/c1ccccc1)C(Br)C(Br)c1ccccc1` (stereo not drawn), the growth in the test with T-47D breast was -36.6% (active); with BT-549 breast it was -60.8% (active); in the test with MDA-MB-435 melanoma it was -68.7% (active); in the test with SW-620 colon, -53.1% (active); in the test with MCF7 breast it was -48.3% (active); in the test on HCT-116 colon it was -94.2% (active). Moreover, the growth was 51.8% with HCC-2998 colon and 8.19% (active) in the test on KM12 colon.
Consider `O=C(/C=C/c1cc([N+](=O)[O-])ccc1Cl)c1ccccc1`, for which the growth with T-47D breast is 72.3%; with BT-549 breast, 86.3%; with MDA-MB-435 melanoma it was 86%; with SW-620 colon, 6.41% (active); in the test on MCF7 breast, 20.6%; in the test on HCT-116 colon it was -100% (active). In addition, the results for the growth in the test on HCC-2998 colon and with KM12 colon were 103% and 5.35% (active), respectively.
On to `CC(=O)Nc1ccc(Cl)cc1Cl`, for which the growth with T-47D breast is 103%; with BT-549 breast, 120%; in the test on MDA-MB-435 melanoma, 96%; with SW-620 colon, 116%; with MCF7 breast it was 100%; in the test on HCT-116 colon, 105%. Also, the growth in the test with HCC-2998 colon was 106%; in the test on KM12 colon it was 112%.
With `NCCCOc1cc2ccccc2cc1C(=O)NCCCOc1cc2ccccc2cc1C(=O)Nc1ccc(Cl)cc1O`, the growth in the test with T-47D breast is -67.6% (active); in the test on BT-549 breast, -39.8% (active); in the test on MDA-MB-435 melanoma it was -85.5% (active); with SW-620 colon, -73.9% (active); in the test on MCF7 breast, -93.5% (active); in the test with HCT-116 colon, -85.8% (active). For the same molecule, the growth is -92.3% (active) in the test on HCC-2998 colon and -2.6% (active) in the test on KM12 colon.
For the molecule `C=C(C)[C@@H]1CC[C@]2(C)[C@H](CC=C3[C@@H]4C[C@](C)(C(=O)N5CCN(C)CC5)CC[C@]4(C)CC[C@]32C)[C@@]1(C)CCC#N`, the growth with T-47D breast was 42.4%; in the test on BT-549 breast, 56.6%; with MDA-MB-435 melanoma, 51.3%; in the test on SW-620 colon, 57.1%; in the test with MCF7 breast, 34.1%; in the test with HCT-116 colon, 26.7%. The growth in the test on HCC-2998 colon was 70.6%; in the test on KM12 colon, 53.6%.
With `NC(=Nc1ccccc1)SCCCSC(N)=Nc1ccccc1`, the growth in the test with T-47D breast was 70.1%; with BT-549 breast, 92.9%; in the test with MDA-MB-435 melanoma, 89.8%; in the test on SW-620 colon, 95.4%; with MCF7 breast, 90.9%; in the test with HCT-116 colon, 90.5%. The growth with HCC-2998 colon was 99.2%; with KM12 colon, 94.7%.
Regarding `CC(C)[C@H](CN)NC[C@H](C)NS(=O)(=O)c1ccc(C(C)(C)C)cc1`, the growth with T-47D breast is 80.5%; with BT-549 breast it was 81.2%; in the test on MDA-MB-435 melanoma, 99.7%; with SW-620 colon, 94.2%; in the test on MCF7 breast it was 90.2%; in the test on HCT-116 colon, 86.2%. Also, the growth in the test with HCC-2998 colon is 105%; with KM12 colon it was 101%.
